The values that follow come from PubChem BioAssay (Tox21).

Inconclusive results are not listed. Entries that show only a call come without a potency. Active and inactive are the calls of the source. Calls follow the shape of the dose curve; as a rule, active = well fitted cell-killing curve with a large enough effect in the repeat runs; inconclusive = weak or mixed curves, or effect the other way; inactive = flat fitted curve, though single readings scatter.
Potency is read from the fitted curve at half-maximal effect.

The nature of this assay: cAMP Responsive Elements (CRE) small molecule antagonists, cell-based qHTS assay: qHTS cell viability counter screen (AID 2060913). Also: nearly all actives have a fitted effect of over 40% in size. The conditions noted are these: CRE-bla HEK293T viability, CellTiter-Glo luminescence, 5 h; series mostly up to 92.4 µM. The text has this:
U.S. Tox21 Program National Center for Advancing Translational Sciences [NCATS] Division of Preclinical Innovation [DPI] U.S. Environmental Protection Agency [EPA] National Institutes of Environmental Health Sciences [NIEHS] National Toxicology Program [NTP] U.S. Food and Drug Administration [FDA] Tox21 Assay Overview: CREB (cyclic-AMP Responsive Element Binding Protein) is a cellular transcription factor. It binds to certain DNA sequences called cAMP Responsive Elements (CRE) and regulates the transcription of the genes. […] This cell line can be used to find agonists/antagonists of the cyclic AMP signaling pathway. The activation of the report gene under culture conditions can be detected by fluorescence intensity. This cell line has been used to screen the Tox21 10K compound library to identify agonists that induce oxidative stress. The cytotoxicity of the Tox21 compound library against the CRE-bla cell line was tested in parallel by measuring the cell viability using CellTiter-Glo assay (Promega, Madison, WI) in the same wells.
Tox21 Assay Protocol Summary: CRE-bla Hek 293T cells were suspended in assay medium (DMEM containing 10% dialyzed FBS, 0.1 mM NEAA, 1 mM sodium pyruvate and 25 mM HEPES) and dispensed at 2,000 cells/4 uL /well into 1536-well black wall/clear bottom plates using a Multidrop Combi (ThermoFisher Scientific, Waltham, MA) dispenser. After the assay plates were incubated at 37 C/5% CO2 for 18 hrs, 23 nL of compounds dissolved in DMSO, positive controls or DMSO only was transferred to the assay plate by a pintool workstation (Kalypsys, San Diego, CA), followed by addition of 1 uL of 1.25uM NKH477 (0.25 uM as final concentration) in assay medium using a Flying Reagent Dispenser (Aurora Discovery, San Diego, CA). The plates were incubated at 37 C and 5% CO2 for 3 hrs. Then 1 uL of LiveBLAzer B/G FRET substrate (Invitrogen, Carlsbad, CA) was added to each well using Bioraptr Flying Reagent Dispenser (FRD, Aurora Discovery, San Diego, CA). The plates were incubated at room temperature for 2 h, then fluorescence intensities were measured using an Envision plate reader (PerkinElmer, Shelton, CT) at Excitation 405nm, Emission 460nm and 530nm. The % activity was determined from the ratio of 460nm/530nm. For cell viability readout that measures cytotoxicity, 4 uL /well of CellTiter-Glo reagent was added into the assay plates using Bioraptr FRD. After 30 min incubation at room temperature, the luminescence intensity in the assay plates was measured using a ViewLux (PerkinElmer, Shelton, CT) plate reader.
Take `CCc1nccnc1C`: the Potency result was “inactive”.

In the case of `O=S(=O)(O)c1ccccc1`, the Potency result is “inactive”.

In the case of `CC/C=C\CCOC(=O)CC`, the Potency entry was “inactive”.

Take `CCCCC(CC)COC(=O)CCCCCCCCC(=O)OCC(CC)CCCC` (stereo not given): the Potency result is “inactive”.

For the molecule `CC(C)(C)c1ccc(S)cc1`, the Potency entry is “inactive”.

With `O=C(Cl)c1ccc(C(=O)Cl)cc1`, the Potency result was “inactive”.

In the case of `CC(C)=CCC/C(C)=C/CO`, the Potency result is “inactive”.

As to `CC(=O)N(CC(O)CO)c1c(I)c(C(=O)NCCO)c(I)c(C(=O)NCC(O)CO)c1I` (stereo not given), the Potency entry was “inactive”.

On to `Cc1c(N)cccc1N`, for which the Potency entry was “inactive”.

Consider `C=C(C#N)C(=O)OCC`, for which the Potency result was “inactive”.

In the case of `COc1ccc(OC)c(N=Nc2c(O)ccc3ccccc23)c1`, the Potency result is “inactive”.

In the case of `CCCCCCC(C)(C)S`, the Potency result was “inactive”.

As to `O=C(COCCOCCOCC(=O)Nc1c(I)cc(I)c(C(=O)O)c1I)Nc1c(I)cc(I)c(C(=O)O)c1I`, the Potency result is “inactive”.

Take `CCOC(=O)CC(=O)OCC`: the Potency result was “inactive”.

For `C[Si](C)O[Si](C)C`, the Potency result is “inactive”.

Consider `CCCC(=O)O`, for which the Potency entry is “inactive”.

Consider `Cc1ccc2c(c1)c1c3n2CCNC3CCC1` (stereo not given), for which the Potency result was “inactive”.

`COC(=O)[C@H]1[C@H]2C[C@@H]3c4[nH]c5cc(OC)ccc5c4CCN3C[C@H]2C[C@@H](OC(=O)COc2ccc(OC)cc2)[C@@H]1OC`: the Potency entry was “inactive”.

Consider `CC(O)CN(CCN(CC(C)O)CC(C)O)CC(C)O` (stereo not given), for which the Potency result was “inactive”.

Turning to `CCN(CC)CC(=O)Nc1c(C)cccc1C(=O)OC`, the Potency entry is “inactive”.

Regarding `O=c1c2ccccc2nnn1CCl`, the Potency entry is “inactive”.

On to `CC(CCC(=O)O)(c1ccc(O)cc1)c1ccc(O)cc1`, for which the Potency result is “inactive”.

With `CCCCCCCCn1sc(Cl)c(Cl)c1=O`, the Potency is 30.6 µM (active).

As to `CC(C)(C)c1cc(CCC(=O)OCCSCCOC(=O)CCc2cc(C(C)(C)C)c(O)c(C(C)(C)C)c2)cc(C(C)(C)C)c1O`, the Potency result is “inactive”.

Consider `CCOC(=O)CC(C)C`, for which the Potency entry was “inactive”.

As for `CC(=O)Oc1ccc(C(=C2CCCCC2)c2ccc(OC(C)=O)cc2)cc1`, the Potency entry is “inactive”.

`CC1(CN2CCC(n3c(=O)[nH]c4ccccc43)CC2)OCc2ccccc2-n2cccc21` (stereo not given): the Potency entry was “inactive”.

Take `CCCCCCCCS`: the Potency entry was “inactive”.

For `OC[C@H]1O[C@@H]2O[C@H]3[C@H](O)[C@@H](O)[C@@H](O[C@H]4[C@H](O)[C@@H](O)[C@@H](O[C@H]5[C@H](O)[C@@H](O)[C@@H](O[C@H]6[C@H](O)[C@@H](O)[C@@H](O[C@H]7[C@H](O)[C@@H](O)[C@@H](O[C@H]8[C@H](O)[C@@H](O)[C@@H](O[C@H]9[C@H](O)[C@@H](O)[C@@H](O[C@H]1[C@H](O)[C@H]2O)O[C@@H]9CO)O[C@@H]8CO)O[C@@H]7CO)O[C@@H]6CO)O[C@@H]5CO)O[C@@H]4CO)O[C@@H]3CO`, the Potency result was “inactive”.

`C=C(C)C(=O)OCCOCCOCCOC(=O)C(=C)C`: the Potency result is “inactive”.

Take `CC(C)(C)C(=O)OCOC(=O)C1N2C(=O)CC2S(=O)(=O)C1(C)C` (stereo not given): the Potency result was “inactive”.

As for `O=C(O)c1c2ccccc2cc2ccccc12`, the Potency entry is “inactive”.

Consider `C[C@@H]1CC[C@H]2C(C)(C)[C@H]3C[C@@]12CC[C@@]3(C)O`, for which the Potency entry is “inactive”.

In the case of `CC(=O)Oc1ccc(C(C)=O)cc1`, the Potency result is “inactive”.

In the case of `COc1ccnc2c1CCCCC2S(=O)c1nc2ccccc2[nH]1` (stereo not given), the Potency result is “inactive”.

Turning to `Oc1c(I)cc(Cl)c2cccnc12`, the Potency entry is “inactive”.

On to `O=C1OC[C@H](Cc2cccc(O)c2)[C@H]1Cc1cccc(O)c1`, for which the Potency result was “inactive”.

As for `CCCCCCCCC/C=C/CC1CC(=O)OC1=O` (stereo not given), the Potency result was “inactive”.

Take `CC(C)CC(=O)OCc1ccccc1`: the Potency result is “inactive”.

`C/C=C(\C)C#N`: the Potency entry was “inactive”.
